Values joined by “and” are separate entries in the source; they are usually repeats but may differ in a detail not shown here. Identical values can stand only once. Results filed as inconclusive are left out. Entries that show only a call come without a potency. More than one record can exist for a structure, and the calls need not agree. Active and inactive are the calls of the source. The call rests on the fitted dose curve; in most records, active means well fitted inhibition curve with a large enough effect in the repeat runs; inconclusive means weak or mixed curves; inactive means no such curve, though single readings can be large or run the other way. Residues, ends and D or L forms follow the SMILES beside them.
Potency means the concentration at half of the fitted maximal effect.

Cytochrome P450 2C9 (Homo sapiens), sequence (P11712 whole entry, looked up): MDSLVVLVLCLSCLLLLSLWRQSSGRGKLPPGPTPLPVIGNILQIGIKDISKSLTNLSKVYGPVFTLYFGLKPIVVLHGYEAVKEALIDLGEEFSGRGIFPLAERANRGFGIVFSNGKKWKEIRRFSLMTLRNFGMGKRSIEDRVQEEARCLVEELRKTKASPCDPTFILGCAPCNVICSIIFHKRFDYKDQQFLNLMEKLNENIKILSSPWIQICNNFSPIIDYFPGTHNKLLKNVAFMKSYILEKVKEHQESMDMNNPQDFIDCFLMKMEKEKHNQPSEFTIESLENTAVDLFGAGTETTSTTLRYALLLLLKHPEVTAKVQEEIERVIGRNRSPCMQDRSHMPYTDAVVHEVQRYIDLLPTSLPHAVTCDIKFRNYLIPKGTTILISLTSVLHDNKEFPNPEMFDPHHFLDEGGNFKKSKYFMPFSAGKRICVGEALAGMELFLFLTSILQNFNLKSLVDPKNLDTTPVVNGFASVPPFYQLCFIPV

The target in this experiment is Cytochrome P450 2C9 (Homo sapiens) (UniProt P11712). Nature of the experiment: Cytochrome P450 Family 2 Subfamily C Member 9 (CYP2C9) small molecule antagonists: luciferase reporter qHTS assay (AID 1671198). Further: nearly all actives have a fitted effect of over 50% in size. Conditions: P450-Glo CYP2C9 enzyme assay, luciferin luminescence; series mostly up to 115 µM. The gist of the method:
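P450-Glo proluciferin substrate with CYP2C9 enzyme; 10 min RT preincubation, then NADPH regeneration 1 h at 37C; luciferin detection reagent 20 min RT, luminescence in relative luminescence units.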
Regarding `NC(N)=O`, the Potency entry was “inactive”.

On to `O=C(c1ccccc1)C(O)c1ccccc1` (centres undefined), for which the Potency result is “inactive”.

In the case of `CCCCOC(=O)CC(CC(=O)OCCCC)(OC(C)=O)C(=O)OCCCC`, the Potency was 2.75 µM (active) and 2.86 µM (active) and 2.52 µM (active).

As to `O=C(O)CCCCC(=O)O`, the Potency entry was “inactive”.

`CCCC(O)C(CC)CO` (centres undefined): the Potency entry is “inactive”.

In the case of `COC(=O)[C@H](Cc1ccccc1)NC(=O)[C@@H](N)CC(=O)O` (H-Asp-Phe-OMe), the Potency entry is “inactive”.

On to `CCOc1ccc(NC(=O)CC(C)O)cc1` (centres undefined), for which the Potency entry was “inactive”.

Consider `O=c1ccc2ccccc2o1`, for which the Potency result is “inactive”.

With `CC(O)C(=O)O` (centres undefined), the Potency result was “inactive”.

As to `CC(O)CN(CCN(CC(C)O)CC(C)O)CC(C)O` (centres undefined), the Potency result is “inactive”.

Regarding `C[C@]12C=CC(=O)C=C1CC[C@@H]1[C@@H]2[C@@H](O)C[C@@]2(C)[C@H]1CC[C@]2(O)C(=O)CO`, the Potency is 62.4 µM (active) and inactive.

Turning to `CC(C)(Oc1ccc(C2CC2(Cl)Cl)cc1)C(=O)O` (centres undefined), the Potency was 30.5 µM (active) and 22.4 µM (active) and 15.5 µM (active).

For the compound `O=c1cc[nH]c(=S)[nH]1`, the Potency is 40.2 µM (active) and inactive.

`c1ccc2[nH]ccc2c1`: the Potency is 35 µM (active) and inactive.

As to `Cc1cc(=O)[nH]c(=S)[nH]1`, the Potency entry was “inactive”.

In the case of `O=C(O)CCC(=O)O`, the Potency result is “inactive”.

As for `CC(O)CO` (centres undefined), the Potency entry was “inactive”.

On to `O=C1CN(/N=C/c2ccc([N+](=O)[O-])o2)C(=O)N1`, for which the Potency result is “inactive”.

`O=C(O)c1cc(N=Nc2ccc(S(=O)(=O)Nc3ccccn3)cc2)ccc1O`: the Potency is 14.2 µM (active) and 17.8 µM (active) and 8.71 µM (active).

Source of the values: PubChem BioAssay (Tox21).
